Experimental data as given in the supplement of paper PMC6555819.

How the values were obtained:
Assay in all cases: PBM binding z-score (relative to random genomic background probes); higher = stronger binding; sequences stand for … in GC…GCGATTGACAGCGTAGAATGAAGG
[1] = test system: FXR:RXRa (NR concentration 270 nM, RXRa partner concentration 90 nM)
How it was run: (§1)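 For binding z-scores, the reference was random background probes on custom Agilent 4×180K protein-binding microarrays. These arrays were incubated 1 h with ligand-free nuclear receptor dimers in PBS pH 7.4, 2% milk, 0.02% Triton X-100, 1 mM DTT, 0.2 mg/mL BSA and 0.4 mg/ml salmon testes DNA. Fluorescence was scanned after antibody detection of each partner (one per run) and regression-normalized.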

[2] = test system: LXRa:RXRa (NR concentration 270 nM, RXRa partner concentration 90 nM)
How it was run: as §1

[3] = test system: LXRa homodimer (NR concentration 270 nM)
How it was run: as §1

[4] = test system: LXRb:RXRa (NR concentration 270 nM, RXRa partner concentration 90 nM)
How it was run: as §1

[5] = test system: LXRb homodimer (NR concentration 270 nM)
How it was run: as §1

[6] = test system: PPARa:RXRa (NR concentration 270 nM, RXRa partner concentration 90 nM)
How it was run: as §1

[7] = test system: PPARg:RXRa (NR concentration 180 nM, RXRa partner concentration 90 nM)
How it was run: as §1

[8] = test system: PPARg:RXRa 270nM:90nM, anti-RXR (NR concentration 270 nM, RXRa partner concentration 90 nM)
How it was run: as §1

[9] = test system: PPARg:RXRa 30nM:10nM, anti-RXR (NR concentration 30 nM, RXRa partner concentration 10 nM)
How it was run: as §1

[10] = test system: PPARg:RXRa 90nM:30nM, anti-RXR (NR concentration 90 nM, RXRa partner concentration 30 nM)
How it was run: as §1

Sequence	PBM binding z-score [1]	PBM binding z-score [2]	PBM binding z-score [3]	PBM binding z-score [4]	PBM binding z-score [5]	PBM binding z-score [6]	PBM binding z-score [7]	PBM binding z-score [8]	PBM binding z-score [9]	PBM binding z-score [10]
TCTTGTAGATCAGCAGGTTAAGAAAGCTGGCCAA	-0.00874	0.161	-0.357	0.167	-0.4	0.684	-0.446	1.3	2.21	1.66
AATACAGGGTCATCGTAGGCCAGCGTACGCACAG	7.47	6.19	2.61	4.66	1.23	6.28	6.7	5.95	2.73	4.61
TCCGCTAGGTCAACGATGGTCAGCTAATCTGCTA	2.89	2.67	0.0246	1.54	-0.303	3.09	2	2.53	1.82	2.22
CCTTACGGGTCAAGGTTATAGGACGGGTGGTACG	5.27	3.82	0.302	3.28	0.221	5.05	4.55	4.69	2.05	3.36
CCTACTGGGCCAAACAGGTCATTGATGCCGATAA	0.606	0.905	0.657	1.55	-0.709	2.56	1.79	2.18	0.412	1.43
CGAACTAGGTTATCCAGGACAGTGAATACATTGA	0.556	0.403	0.239	0.204	-0.168	2.31	2.82	2.24	0.585	1.4
CAAACTAGGTCAAGAGGTCAACGTCCGCTTCCCG	6.68	6.31	5.46	5.27	1.55	6.6	9.74	8.42	7.54	8.92
GCGACTGGGGCATCAGCAGGTTACCGTAACTTAA	-0.346	-0.107	-0.365	0.443	-0.973	1.18	0.623	0.961	-0.441	-0.00586
GCTTACGGGTCAAAGGTGATAGCATGAATAGAAT	6.24	4.59	0.0435	4.64	0.353	6.57	10.2	8.54	7.83	9.26
GCGACTGGGGCAAAGCAGGTTACCAAAAGGTTGG	0.475	0.517	-0.168	0.19	-1.32	1.78	1.11	1.55	-0.194	0.774
GTACCAAGGTGAATCGGTCGTTGATGAGTAGGCG	0.346	0.0414	-0.326	-0.181	-0.693	1.05	0.567	0.624	-0.427	0.0488
TCTAGTTGGTCAAGGGTCACACACTCGAAATGCG	4.17	3.76	1.25	4.01	0.821	5.27	9.83	8.51	9.9	9.97
TAGCCTAGGTCATGCGGGCCAGTTTAGTGTCGGC	3.92	3.15	0.212	1.71	-0.269	3.27	1.32	2.02	-0.211	1.01
ATATGTAGGTTATGGGGTCATTCAGTTTGCGCAT	5.54	5.12	3.61	5.55	2.36	5.91	8.65	7.03	5.67	7.31
CCTACTGGGCCAAAAAGGGCATTGATGCCGATAA	-0.479	-0.109	-0.296	-0.0231	-1	1.12	0.538	1.32	-0.152	0.651
CAAACTAGGTCAACAGGTCAAAGTCCGCTTCCCG	6.05	5.38	3.92	4.38	1.14	6.02	9.26	7.93	6.55	8.02
TCTCGGAGGACACGAAAGGCCAGAGCTCGACATC	0.554	-0.137	-0.548	-0.341	-1.2	0.0543	0.264	0.908	1.86	1.56
CCTACTGGGCCATTCAGAAGTCATTGATCATATG	-0.391	-0.415	-0.186	-0.497	-0.171	0.968	0.302	0.341	-0.166	-0.00895
CAGCCTAGGTCAGGTCCAGTATAGGAGGAACGTT	1.07	0.851	-0.352	0.578	-1.03	1.24	0.465	0.541	-0.0378	0.231
ACTAGCAGGCCAAGGGTCACTCCAGATTAGTCCG	2.22	2.79	0.477	2.39	-0.313	4	7.89	7.08	5.52	7.48
CCTAGTTGGTCAACGTCACACACGCTATAGGTAC	0.458	0.525	0.431	0.877	0.581	0.58	1.25	0.719	0.299	0.407
ACTAGCAGGCCAAGTTTGGGTCACCCAAACAAAG	0.488	0.347	-0.356	0.836	-0.589	1.98	0.125	0.213	-0.577	-0.0867
CGTCCAAGGTCAGCTGGTCAGTGAAAGCGACGTG	5.24	3.28	-0.407	2.31	-0.208	3.99	2.08	2.85	0.432	1.47
TCTTGTAAATCAACAGGAGGTTAAGAAAGATCGA	0.826	1.32	0.389	1.1	0.0438	1.36	0.285	2.05	3.57	2.79
ACTATGAGTTGACTTAGGGCAACCGATACGACGC	0.53	0.591	0.2	0.365	0.578	0.327	1.08	0.524	0.371	0.418
